Compounds with a hit are over-represented: about 19% of the library has one in this group of screens.
HT1080NT lethal: kills 2HG-producing HT-1080-NT fibrosarcoma cells; HT-1080-NT fibrosarcoma viability, CellTiter-Glo ATP luminescence, 48 h; Potency, µM (titrated, usually from 46.1 µM), inactives show at the top dose activity, negative = less viability, usual class: cytotoxic; hit rate 1.6% among 360,000;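 further: NT is the 2HG producing partner of a matched IDH1 knockdown line; potency means the concentration at half of the fitted maximal effect; 0% = DMSO-treated cells and -100% = media-only wells without cells; nearly all actives have a fitted effect of over 55% in size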
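A 48-hour cytotoxicity screen used HT-1080-NT cells plated 2 hours before compound delivery. ATP-based CellTiter-Glo luminescence measured viability, normalized to DMSO and no-cell controls.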
HT1080 IDH1KD tx: kills HT-1080 cells with IDH1 knockdown; HT-1080 IDH1 knockdown viability, ATP luminescence, 48 h; Potency, µM (top dose mostly 46.1 µM), for inactives: at the highest dose activity, negative = toxicity, most hits filed as cytotoxic; hit rate 2% among 360,000; AID 686971;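 further: potency means the concentration at half of the fitted maximal effect; 0% = DMSO wells and -100% = cell-free medium wells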
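CellTiter-Glo luminescence after 48 h compound exposure at 37 degrees C of IDH1-knockdown HT-1080 cells in 5% FBS RPMI. %Activity scaled between DMSO wells and cell-free media wells, with curves fitted and assigned curve classes.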
IL1B secr inh: inhibitors of inflammasome signaling (IL-1 beta secretion); THP-1 LPS/ATP IL-1B secretion, AlphaLISA, 16 h; active compounds read low; hit rate 4.7% among 360,000; activity change, % at 57.5 µM; in the data active means activity change below about -50%; inconclusive means mostly about -30% to -49%
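THP-1 cells pretreated 1 hr with compounds (up to 57.5 uM final), then stimulated with LPS (250 ng/mL final) plus ATP (1.25 mM final); secreted IL-1B measured by AlphaLISA after 16 hr, decreased signal indicating inhibition.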
DT40 TDP1 no CPT: qHTS for Inhibitors of human tyrosyl-DNA phosphodiesterase 1 (TDP1): qHTS in cells in absence of CPT; hit rate 15% among 420,000; Potency, µM (highest dose often 46.2 µM), for the others: at the top dose activity change, negative = growth inhibition, actives largely listed as inhibitors; DT40 Tdp1-/- hTDP1 cells, no CPT, ATP luminescence, 48 h; AID 686978, 2013; further: potency means the concentration at half of the fitted maximal effect; nearly all actives have a fitted effect of over 55% in size
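Compound effects on proliferation are scored in DT40 Tdp1-/-;hTDP1 cells in the absence of CPT. ATP levels (CellTiter-Glo luminescence) are recorded after a ≥48 hr, 37 °C incubation.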
TDP1 cell CPT: DT40-hTDP1 cell growth loss with CPT. chicken DT40 Tdp1-/-;hTDP1 cells + 20 nM CPT, ATP luminescence, 48 h. Potency, µM (titrated, usually from 46.2 µM), without a hit: at the top dose activity change, negative = growth inhibition, hits mostly inhibitors. hit rate 12% among 420,000. AID 686979; further: potency means the concentration at half of the fitted maximal effect; nearly all actives have a fitted effect of over 55% in size
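Cell growth measured by CellTiter-Glo luminescence after a minimum 48 h, 37 C compound exposure with 20 nM CPT in Tdp1-knockout DT40 cells stably expressing hTDP1, seeded 400/well; qHTS titration format.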
An asterisk follows results filed as active; ? = inconclusive; . = no result given; ! = not active in a repeat; [ ] = another dose, or the depositor's remark. Unless noted, the call rests on the fitted dose curve; in most records, active means well fitted curve in the direction sought with a large enough effect; inconclusive means small, poorly fitted or top-dose-only effect, or another doubt; inactive means no such curve, though single readings can be large; an effect the other way counts as inactive or inconclusive. Unless noted, on the % scale 0 is the no-effect control and ±100 the full control effect.

SMILES | HT1080NT lethal | HT1080 IDH1KD tx | IL1B secr inh | DT40 TDP1 no CPT | TDP1 cell CPT
CCOc1ccccc1Nc1cc(C)nc2nc(C)nn12 | 7% | 1% | 5 | 2% | 9%
Cc1cc(SCc2cc(=O)[nH]c3ccccc23)nc2ccccc12 | -20% | ? | 45 | ? | 23µM*
Cc1cc(N(C)C)ccc1/C=C/c1ccnc2ccccc12 | . | . | . | 7.9µM* | 11µM*
COCCCNc1cc(C)nc2ccccc12 | 0% | -11% | 19 | 9% | -4%
COC(=O)CCNCCSc1nnc(-c2ccco2)n1Cc1ccccc1 | 23% | 1% | 0 | 8.2µM* | 12µM*
CCc1cccc(CC)c1NC(=O)CN1CC(C)SC1=NC1CCCCC1 (centres undefined) | 5% | 5% | 0 | 13µM* | 21µM*
Cc1cc(Br)cc(C)c1OCC(=O)Nc1ccc(S(=O)(=O)Nc2ncccn2)cc1 | . | . | . | -4% | ?
COc1ccc2cc(CCNC(=O)c3cccc([N+](=O)[O-])c3)c(=O)[nH]c2c1 | 6% | 0% | 0 | ? | 23µM*
CCc1ccc(CCOc2ccc(CC3SC(=O)NC3=O)cc2)nc1 (centres undefined) | 4% | -11% | 62 | ? | 21µM*!
O=C(CSc1n[nH]c(=O)n1C1CC1)Nc1cc(Cl)ccc1Oc1ccccc1 | -22% | -19% | -15 | 15µM* | 16µM*
CC(C)Nc1nc(Nc2ccc(F)cc2)c2sccc2n1 | -24% | -18% | -5 | ? | 26µM*
Cc1c(C(=O)CN2CCN(c3ccccc3)CC2)c2ccccc2n1C | -19% | -11% | -5 | ? | ?
c1cc(-c2ccc(N3CCOCC3)cc2)n2ccnc2c1 | 1% | 12% | 36 | ? | ?
COc1ccc(NC(=O)Cn2c(SCc3ccc(F)cc3)nc3cccnc32)c(OC)c1 | . | . | . | 21µM* | ?
Cc1ccc(C(=O)Oc2oc(-c3ccco3)nc2C=Nc2ccc(Cl)cc2)cc1 | -3% | -8% | -51* | 23µM* | 18µM*
Cc1ccccc1-c1nc(CS(=O)(=O)CC(=O)N2CCN(C)CC2)c(C)o1 | -9% | -2% | 1 | 4% | -5%
Cc1oc(-c2ccccc2Cl)nc1CS(=O)CC(=O)N1CCN(c2cccc(C(F)(F)F)c2)CC1 (centres undefined) | . | . | . | 13µM* | 9.2µM*
CCOC(=O)C1CCN(c2ncnc3c2nnn3Cc2ccccc2Cl)CC1 | -3% | -1% | -4 | -29% | -11%
COc1cc(/C=C/C(=O)O[C@H]2CC[C@]34C[C@]35CC[C@]3(C)[C@@H]([C@H](C)CCC=C(C)C)CC[C@@]3(C)[C@@H]5CC[C@H]4C2(C)C)ccc1O | . | . | . | -2% | 7%
Cc1ccc(NC(=O)C(=O)NCCc2sc(-c3ccc(Cl)cc3)nc2C)cc1C | . | . | . | 0% | -22%
O=C(CSc1ccc(F)cc1)Nc1ccc(Br)cc1 | 2% | -5% | 0 | 18µM* | -30%
CCOc1ccc(/C=N/NC(=O)c2cc(-c3cccn3C)n[nH]2)cc1 | -4% | -4% | -59* | ? | -19%
COCCCn1c(SCC(=O)NC2CCCCC2)nnc1-c1ccco1 | 14% | 14% | 12 | -15% | -20%
Cc1ccc(OCc2nnc(SCc3cc(=O)[nH]c4ccccc34)n2-c2ccccc2)cc1 | 16µM* | ? | ? | 23µM* | ?
CN(CCc1ccccc1)C(c1cc2ccccc2o1)c1nnnn1C(C)(C)C (centres undefined) | -25% | ? | 2 | ? | ?
SMILES | HT1080NT lethal | HT1080 IDH1KD tx | IL1B secr inh | DT40 TDP1 no CPT | TDP1 cell CPT
CCc1ccc(C(=O)/C=C/Nc2ccc(S(=O)(=O)Nc3cnc4ccccc4n3)cc2)cc1 | 21% | 11% | 10 | -14% | -24%
C=C(NNC(C)=O)c1ccc(O)cc1 | . | . | . | 7% | -5%
Cc1ccc(Nc2nc(Nc3ccc(C)c(C)c3)nc(N3CCOCC3)n2)cc1C | . | . | . | 10µM* | 15µM*
CCN(CC)C(=O)Cn1cc(S(=O)(=O)CC(=O)N2CCOCC2)c2ccccc21 | 8% | 7% | 2 | 4% | -1%
COc1ccc2[nH]c3c(N4CCC(O)(c5cccc(C(F)(F)F)c5)CC4)ncnc3c2c1 | ? | 21µM* | -15 | 21µM* | 21µM*
CCN(CC)CCNc1ccc(C)c2sc3ccc(O)cc3c(=O)c12 | -23% | ? | -101* | 0.15µM* | 0.16µM*
Cc1ccccc1C1(CC(=O)N2CCCC(C)C2)CC(=O)N(Cc2cccnc2)C1=O (centres undefined) | . | . | . | -28% | 19%[9.04 µM]
CC(=O)N1c2ccc(Cl)cc2C2C=CCC2C1c1cccc2ccccc12 (centres undefined) | ? | ? | ? | ? | 23µM*
CC(C)NC(=O)C1(C)CCN1C(=O)C1(c2ccccc2)CC1 (centres undefined) | 27% | 10% | 26 | -24% | ?
CCOC(=O)C(=O)NN=C(c1ccccc1)c1ccccc1 | 6% | 13% | 7 | -10% | -12%
COc1ccc(CNS(=O)(=O)NCc2ccc(C)cc2)cc1OC | 1% | -14% | 22 | 16µM* | ?
CN(C(=O)COC(=O)c1ccccc1Nc1ccccc1)c1c(N)n(Cc2ccccc2)c(=O)[nH]c1=O | ? | ? | -63* | 16µM* | ?
CCc1ccc2oc(-c3ccc(OC)cc3)cc(=Nc3cccc(C(=O)O)c3)c2c1 | -4% | -20% | -66* | ? | ?
COc1ccc(C)c2sc(=NC(=O)c3ccccc3)n(C)c12 | 1% | 2% | 52 | 21µM* | ?
COc1ccccc1Nc1nc(N(C)c2ccccc2)nc(N)c1[N+](=O)[O-] | 21% | 21% | 14 | ? | 2%
c1ccc(-c2nn[nH]n2)nc1 | 0% | 5% | 5 | -3% | 1%
O=C(CSc1nnc(CNC(=O)c2ccco2)o1)Nc1cccc(Cl)c1 | 11% | 19% | 0 | 3% | 7%
CC(C)c1ccc(C2=NC(c3ccncc3)=Nc3ccc(F)cc3N2)cc1 | . | . | . | ? | 23µM*
CCc1nn(CCCC(=O)NCc2ccccc2C)c(=O)c2cc3occc3n12 | 12% | 6% | -3 | 0% | -27%
CCCCN1CC(COCc2ccccc2)Oc2cc(Br)ccc2S1(=O)=O (centres undefined) | 2% | 3% | 1 | ? | ?
